Reference: PubChem BioAssay (Tox21)
Records with an inconclusive call do not appear. Values without a mark were called inactive. Calls of active or inactive are those of the source. Unless noted, the call rests on the fitted dose curve; in most records, active means well fitted cell-killing curve with a large enough effect in the repeat runs; inconclusive means weak or mixed curves; inactive means no such curve, though single readings can be large or run the other way.

Tested on: not listed separately
Assay: qHTS assay to identify small molecule antagonists of the peroxisome proliferator-activated receptor delta (PPARd) signaling pathway - cell viability counter screen (AID 743213); further: nearly all actives have a fitted effect of over 50% in size
Details: PPARd-bla HEK293H viability, CellTiter-Glo luminescence, 17 h; series mostly up to 62 µM; viability change, negative = cytotoxic: at the top concentration
Outline: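 Luminescence from CellTiter-Glo, added after the bla read and incubated 30 min at room temperature, gives viability of HEK293H PPARd-bla cells exposed to compounds for 17 h at 37 C with 300 nM L165041.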
On the % scale 0 is the no-effect control and ±100 the full control effect; potency means the concentration at half of the fitted maximal effect.

| Structure (SMILES) | viability change, negative = cytotoxic | Potency |
| --- | --- | --- |
| COC(=O)c1ccccc1OC | 17.6% |  |
| CCCC[P+](C)(CCCC)CCCC | -7.15% [at 80.4 µM] |  |
| Cc1nc2n(c(=O)c1CCN1CCC(c3noc4cc(F)ccc34)CC1)CCCC2 | 1.09% |  |
| [Cu+] | 0.582% |  |
| CCCCCCOC(=O)C(C)CC (stereo unspecified) | 3.74% |  |
| C=Cc1cccc(C)c1 | -20.5% |  |
| CCc1cccc(CC)c1NC(=O)CN(CC(=O)O)CC(=O)O | 0.0852% |  |
| CCO[C@@H]1O[C@H](C(COCc2ccccc2)OCc2ccccc2)[C@H](OCc2ccccc2)[C@H]1O (stereo partly specified) | -0.471% |  |
| CCCc1ccc(OCC(=O)N2CCN(C(=O)COc3ccc(CCC)cc3OC)CC2)c(OC)c1 | 0.826% |  |
| CCCCCCCC | 1.57% |  |
| CC(C)CCOC(=O)/C=C/c1ccccc1 | 12.3% [at 80.4 µM] |  |
| CCCCN(CCCC)CC(O)c1cc(Cl)cc2c1-c1ccc(Cl)cc1/C2=C/c1ccc(Cl)cc1 (stereo unspecified) |  | 29.8 µM (active) |
| Oc1cc(Cl)cc(Cl)c1Cl | 1.75% [at 80.4 µM] |  |
| Cc1ccc(-c2ccccc2)cc1 | -2.82% |  |
| C/C=C/C=C/COC(=O)C(C)C | 10.6% |  |
| CCCCCCCCCCOC(=O)c1ccccc1C(=O)OCCCCCCCC | -0.197% |  |
| OC12N=C(c3ccccc3)SC1Cc1cc(Cl)ccc12 (stereo unspecified) | -2.59% |  |
| CC(=O)c1ccc(C(C)=O)cc1 | -2.43% [at 80.4 µM] |  |
| CC(C)(C)CC(C)(C)c1ccc(Nc2ccc(C(C)(C)CC(C)(C)C)cc2)cc1 | 2.44% [at 6.26 µM] |  |

Target: Peroxisome proliferator-activated receptor delta (Homo sapiens) (UniProt Q03181)
Sequence (Q03181 whole entry, looked up): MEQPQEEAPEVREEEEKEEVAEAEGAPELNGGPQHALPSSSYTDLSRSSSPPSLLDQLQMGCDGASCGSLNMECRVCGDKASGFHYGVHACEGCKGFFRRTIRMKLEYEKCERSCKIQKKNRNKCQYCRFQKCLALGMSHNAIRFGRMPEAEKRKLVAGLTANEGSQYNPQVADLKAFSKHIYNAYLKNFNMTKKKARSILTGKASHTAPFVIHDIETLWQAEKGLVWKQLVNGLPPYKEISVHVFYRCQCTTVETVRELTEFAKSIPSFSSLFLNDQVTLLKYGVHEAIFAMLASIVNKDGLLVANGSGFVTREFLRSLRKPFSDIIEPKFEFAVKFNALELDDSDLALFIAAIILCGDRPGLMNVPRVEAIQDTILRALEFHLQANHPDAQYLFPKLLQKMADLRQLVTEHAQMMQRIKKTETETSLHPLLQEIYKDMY
Assay: qHTS assay to identify small molecule antagonists of the peroxisome proliferator-activated receptor delta (PPARd) signaling pathway (AID 743215; active means well fitted inhibition curve with a large enough effect in the signal ratio in the repeat runs, not every such curve was filed as active; the % refers to the signal ratio;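 further: cells stimulated with agonist L165041 at 300 nM final during compound exposure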)
Details: HEK293H PPARd-UAS-bla, beta-lactamase FRET ratio, antagonist, 17 h; series mostly up to 62 µM; ratio activity, negative = inhibition: at the top concentration
Outline: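 Screen format: qHTS, antagonist mode. HEK293H PPARd-bla cells received compound and 300 nM L165041 (final), 17 h, 37 C. Beta-lactamase detected via FRET substrate fluorescence, 2 h, room temperature.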

| Structure (SMILES) | ratio activity, negative = inhibition | Potency |
| --- | --- | --- |
| COC(=O)c1ccccc1OC | -2.94% |  |
| c1cnccn1 | -8.21% [at 80.4 µM] |  |
| COc1cc2nc(N3CCN(C(=O)c4ccco4)CC3)nc(N)c2cc1OC | -7.88% [at 28.9 µM] |  |
| CCCC[P+](C)(CCCC)CCCC | -11.7% [at 80.4 µM] |  |
| Cc1nc2n(c(=O)c1CCN1CCC(c3noc4cc(F)ccc34)CC1)CCCC2 | 14.2% |  |
| O[C@@H]([C@H](O)[C@H](O)CBr)[C@H](O)CBr | -15.2% |  |
| [Cu+] | -5.19% |  |
| Cc1ccc(O)c(O)c1 | -16% |  |
| CCCCCCOC(=O)C(C)CC (stereo unspecified) | 4.72% |  |
| O=[N+]([O-])c1ccc(O)cc1C(F)(F)F | 1.39% |  |
| O=c1[nH]c2ccccc2n1CCCN1CCN(C(c2ccccc2)c2ccccc2)CC1 | -2.27% |  |
| C=Cc1cccc(C)c1 | -0.836% |  |
| O=C(/C=C/c1ccc(O)c(O)c1)O[C@@H](C(=O)O)[C@@H](OC(=O)/C=C/c1ccc(O)c(O)c1)C(=O)O | -9.38% |  |
| CCc1cccc(CC)c1NC(=O)CN(CC(=O)O)CC(=O)O | 1.62% |  |
| CCCCCCCC | 16.1% |  |
| COC1=C(OC)C(=O)C(CCCCCCCCCCO)=C(C)C1=O |  | 26.6 µM (active) |
| CC(C)CCOC(=O)/C=C/c1ccccc1 | 3.02% [at 80.4 µM] |  |
| Cc1ccc(-c2ccccc2)cc1 | 0.407% |  |
| C/C=C/C=C/COC(=O)C(C)C | -5.69% |  |
| C=CC(C)(CCC=C(C)C)OC=O (stereo unspecified) | 11.6% |  |
| CC(CO)Oc1ccccc1 (stereo unspecified) | 9.06% [at 80.4 µM] |  |
| OC12N=C(c3ccccc3)SC1Cc1cc(Cl)ccc12 (stereo unspecified) | -0.281% |  |
| O=C(O)c1cc(=O)c2ccccc2o1 | 3.12% |  |
| CC(=O)c1ccc(C(C)=O)cc1 | 2.84% [at 80.4 µM] |  |
| CC[N+](CC)(CC)CCOC(=O)C(C1CCCC1)C1CCCC1 | 9.4% |  |
| CC(C)(C)CC(C)(C)c1ccc(Nc2ccc(C(C)(C)CC(C)(C)C)cc2)cc1 | -4.33% [at 6.26 µM] |  |
| NC(=O)c1cccc([N+](=O)[O-])c1 | 10.4% |  |
